TDP1 cell CPT = growth inhibition of DT40 Tdp1-/-;hTDP1 cells with camptothecin (screen for TDP1 inhibitors); Potency, µM (titrated, usually from 46.2 µM), for inactives: at the top dose activity change, negative = growth inhibition, hits mostly inhibitors; AID 686979; 420,000 tested, 12% active; chicken DT40 Tdp1-/-;hTDP1 cells + 20 nM CPT, ATP luminescence, 48 h; also: potency is read from the fitted curve at half-maximal effect; nearly all actives have a fitted effect of over 55% in size
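Cell growth measured by CellTiter-Glo luminescence after a minimum 48 h, 37 C compound exposure with 20 nM CPT in Tdp1-knockout DT40 cells stably expressing hTDP1, seeded 400/well; qHTS titration format.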
TDP1 cell noCPT = qHTS for Inhibitors of human tyrosyl-DNA phosphodiesterase 1 (TDP1): qHTS in cells in absence of CPT; DT40 Tdp1-/- hTDP1 cells, no CPT, ATP luminescence, 48 h; Potency, µM (series often up to 46.2 µM), inactives show at the highest dose activity change, negative = growth inhibition, most hits filed as inhibitors; 420,000 tested, 15% active; AID 686978, 2013; also: potency is read from the fitted curve at half-maximal effect; nearly all actives have a fitted effect of over 55% in size
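Chicken DT40 Tdp1-/- cells complemented with human TDP1, screened without camptothecin (DMSO vehicle only), 400 cells/well. Compounds pin-transferred, cells incubated at 37 °C for at least 48 hr. Growth read as ATP-dependent luminescence (CellTiter-Glo, 30 min at RT).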
HT1080-NT tox = kills 2HG-producing HT-1080-NT fibrosarcoma cells; HT-1080-NT fibrosarcoma viability, CellTiter-Glo ATP luminescence, 48 h; Potency, µM (series often up to 46.1 µM), for inactives: at the highest dose activity, negative = less viability, usual class: cytotoxic; 360,000 tested, 1.6% active; AID 686970;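 also: NT is the 2HG producing partner of a matched IDH1 knockdown line; potency is read from the fitted curve at half-maximal effect; 0% = DMSO-treated cells and -100% = media-only wells without cells; nearly all actives have a fitted effect of over 55% in size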
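750 cells/well, RPMI + 5% FBS; 2 h settle, compound pin-transfer, 48 h at 37 degrees C. CellTiter-Glo 10 min RT, luminescence. Normalized to DMSO and media-only wells.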
IL1B secr inh = inflammasome signaling inhibition, IL-1 beta readout | THP-1 LPS/ATP IL-1B secretion, AlphaLISA, 16 h; active compounds read low | activity change, % at 57.5 µM | 360,000 tested, 4.7% active; in the data active = activity change below about -50%; inconclusive = mostly about -30% to -49%
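THP-1 cells pretreated 1 hr with compounds (up to 57.5 uM final), then stimulated with LPS (250 ng/mL final) plus ATP (1.25 mM final); secreted IL-1B measured by AlphaLISA after 16 hr, decreased signal indicating inhibition.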
HT1080 IDH1KD tx = HT-1080 IDH1 knockdown cell toxicity (counter line); Potency, µM (highest dose often 46.1 µM), for the others: at the top dose activity, negative = toxicity, most hits filed as cytotoxic; 360,000 tested, 2% active; AID 686971; HT-1080 IDH1 knockdown viability, ATP luminescence, 48 h;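 also: potency is read from the fitted curve at half-maximal effect; 0% = DMSO wells and -100% = cell-free medium wells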
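Cytotoxicity counter-line: IDH1KD HT-1080, 48 h, CellTiter-Glo. Curves classed by r2, magnitude and activity.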
12-LOX inh = inhibitors of human 12S-lipoxygenase ALOX12; P18054; purified 12hLO, xylenol orange hydroperoxide absorbance; Potency, µM (top dose mostly 108 µM), for the others: at the top dose activity change, negative = inhibition, hits mostly inhibitors; 580,000 tested, 1.1% active; AID 1671190; also: potency is read from the fitted curve at half-maximal effect
Target sequence (P18054 whole entry, looked up): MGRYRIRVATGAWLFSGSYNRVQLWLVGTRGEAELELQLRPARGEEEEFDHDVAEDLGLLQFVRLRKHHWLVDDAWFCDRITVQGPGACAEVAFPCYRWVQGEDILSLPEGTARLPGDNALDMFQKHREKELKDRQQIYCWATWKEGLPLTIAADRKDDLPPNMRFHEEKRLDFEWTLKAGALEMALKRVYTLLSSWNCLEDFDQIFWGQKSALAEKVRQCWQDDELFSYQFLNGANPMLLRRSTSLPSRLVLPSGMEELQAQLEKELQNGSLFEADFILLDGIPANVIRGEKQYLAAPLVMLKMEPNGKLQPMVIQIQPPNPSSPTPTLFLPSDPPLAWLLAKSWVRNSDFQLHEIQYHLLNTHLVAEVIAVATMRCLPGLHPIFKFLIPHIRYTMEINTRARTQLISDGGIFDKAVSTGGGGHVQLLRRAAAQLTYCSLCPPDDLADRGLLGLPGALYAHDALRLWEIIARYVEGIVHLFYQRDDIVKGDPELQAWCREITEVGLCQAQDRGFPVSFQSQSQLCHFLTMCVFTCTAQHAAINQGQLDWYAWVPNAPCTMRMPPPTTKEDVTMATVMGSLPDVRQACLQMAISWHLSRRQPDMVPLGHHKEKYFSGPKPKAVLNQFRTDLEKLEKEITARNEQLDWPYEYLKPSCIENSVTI
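Purified human 12hLO (150 nM final) in 25 mM Hepes, 0.01% Triton X-100, pH 7.0 was preincubated 15 min at room temperature with compound. Then 40 uM arachidonic acid was added, 30 min. Hydroperoxide was read by Fe-XO absorbance ratio 573/405 nm.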
* hit, by the source's call; i = inactive; ? = inconclusive; . = no result shown; ! = not confirmed by another sample; [ ] = dose if it differs, or a comment. This is one part of a sample in which hits are shown more often than they occur. Unless noted, calls follow the shape of the dose curve; as a rule, active = well fitted curve in the direction sought with a large enough effect; inconclusive = small, poorly fitted or top-dose-only effect, or another doubt; inactive = no such curve, though single readings can be large; an effect the other way counts as inactive or inconclusive. Unless noted, % is scaled to controls: 0 for no effect and ±100 for the full control effect.

SMILES	TDP1 cell CPT	TDP1 cell noCPT	HT1080-NT tox	IL1B secr inh	HT1080 IDH1KD tx	12-LOX inh
COc1ccc(NS(=O)(=O)c2cccc(C(=O)N3CCc4sccc4C3)c2)cc1	.	.	.	.	.	-37.6%
O=C(Cn1ncc(=O)c2ccccc21)N1CCCC1c1ccc2c(c1)OCCCO2 (centres undefined)	.	.	.	.	.	-2.7%
COc1ccc(Cc2c(-c3ccc(F)cc3)nc3c(C)cc(Br)cn23)c(C)c1	?	18.4µM*	2.4%	21.5	-6.5%	35.5µM*
CCCCCCCC(=O)Oc1ccc(C(=O)O)cc1	.	.	.	.	.	-3.4%
O=C(NCCn1cc(SCc2ccc(Br)cc2)c2ccccc21)c1cccs1	23.1µM*	23.1µM*	.	.	.	-4.2%
COc1ccc(S(=O)(=O)Nc2cc(N3CCCS3(=O)=O)ccc2OC)cc1	.	.	.	.	.	21.3%
O=C(NC(c1ccc(-c2ccccc2)cc1)c1cnccn1)C1CCN(Cc2cccs2)CC1 (centres undefined)	?	?	?	-10.9	?	-0.7%
Cc1ccc(C)c(COC(=O)c2cc([N+](=O)[O-])ccc2N2CCOCC2)c1	?	?	?	30.8	?	-24.1%
CCN1c2cc(C(=O)Nc3ccc(F)c(F)c3)ccc2C(=O)N2CCCCC21 (centres undefined)	.	.	.	.	.	7.6%
CCN(CC)CCN(C(=O)c1cc2ccccc2cc1OC)c1nc2ccc(OC)cc2s1	?	18.4µM*	?	?	?	-22.5%
CC1CCN(C(=O)c2ccc(S(=O)(=O)Cc3ccccc3F)c([N+](=O)[O-])c2)CC1	?	16.4µM*	-13.9%	-117.4*	?	-12.1%
CCCNCc1ccc(-c2ccc(C(C)O)cc2)o1 (centres undefined)	.	.	.	.	.	-46.1%
OCCOc1ccc(CNCc2ccco2)cc1	.	.	.	.	.	-2.1%
COc1ccccc1NC(=S)N/N=C/c1cccc(C)c1	?	?	0.4%	10.2	3.1%	?
O=C(COc1ccc(Cl)cc1)Nc1cccc(-c2nnc3n2CCCC3)c1	.	.	.	.	.	36.9%
O=C(CCN1CCC(c2ccccc2)C1)c1ccccc1 (centres undefined)	3.66µM*	3.66µM*	11.9%	2.5	?	?
CN1[C@@H]2CC[C@H]1CC(OC(c1ccccc1)c1ccccc1)C2 (some centres undefined)	7.5µM*	21.1µM*!	.	.	.	.
CCC(C)C(=O)N1CCCC2CCCCC21 (centres undefined)	.	.	.	.	.	-3.7%
O=C(Cc1ccccc1)Nc1ccc(Cl)cn1	4.4%	7.5%	-1.1%	?	-4.5%	i
CCN(CC)S(=O)(=O)c1ccc(C(=O)NCCc2cc3c(OC)ccc(OC)c3[nH]c2=O)cc1	?	16.4µM*	10.4%	48.5	8.8%	-4.4%
O=C1C(=C(O)c2ccccc2)C(=O)c2ccccc21	?	-13.8%	-28.6%	4.6	-0.4%[9.24 µM]	?
COc1ccc(C(=O)NC2CCCc3c2cnn3-c2cc(F)cc(F)c2)c(OC)c1OC (centres undefined)	16.4µM*	14.6µM*	?	-6.8	?	19.6%
COc1ccccc1Cc1c(-c2ccco2)nc2c(C)cc(Br)cn12	2.91µM*	5.8µM*	3.26µM*	-12.6	3.66µM*	.
COc1ccccc1Nc1nc(-c2cc(C)ccc2C)cs1	.	.	.	.	.	10µM*
COc1ccc2[nH]c(C[C@@H]3C[C@@H](C(C)C)[C@H](CNC(=O)C4CCC4)C=C3C)nc2n1	.	.	.	.	.	38.3%[176 µM]
SMILES	TDP1 cell CPT	TDP1 cell noCPT	HT1080-NT tox	IL1B secr inh	HT1080 IDH1KD tx	12-LOX inh
COc1ccccc1CC(=O)N1CCN(C(=O)c2nnn3c2COC(c2ccc(C)cc2)C3)CC1 (centres undefined)	.	.	.	.	.	-0.4%
COc1ccc(CN2CCOCC2)cc1OC	16.0%	?	19.5%	19.6	11.7%	-21.1%
CCOc1ccc(N2C(=O)CC(Sc3ncccn3)C2=O)cc1 (centres undefined)	18.4µM*	?	15.1%	8.1	22.1%	0.0%
Cc1ccc(N2CC(c3nc(-c4cccs4)no3)CC2=O)cc1C (centres undefined)	.	.	.	.	.	7.2%
CCCCCCCCS(=O)(=O)CCSCCO	.	.	.	.	.	-0.2%
C[C@@H]1CCC[C@H](C)N1CC(=O)N1CCn2nc(Cc3ccccc3)cc2C1	.	.	.	.	.	87.9%
OC1CN(Cc2ccccc2)CCN(c2nc(-c3ccccc3)no2)C1 (centres undefined)	.	.	.	.	.	-1.7%
Cc1ccc(/C=C/C(=O)O)cc1Cl	.	.	.	.	.	-36.8%
CCOc1ccc(C(O)c2nccn2Cc2ccccc2)cc1OC (centres undefined)	.	.	.	.	.	-19.2%
S=C(NCCc1ccccc1)N1CCC2CC1c1cc(-c3ccc4c(c3)OCO4)ccc12 (centres undefined)	8.2µM*	9.2µM*	?	-9.2	?	28.2µM*
O=C(NCC(c1ccco1)S(=O)(=O)c1ccc(Cl)cc1)c1ccc(C(F)(F)F)cc1 (centres undefined)	9.2µM*	11.6µM*	.	.	.	0.0%
COC(=O)[C@]1(C)CCC[C@@]2(C)C3CC[C@@]4(C)C[C@]3(CCC21)CC(=O)N4C (some centres undefined)	?	?	0.3%	-4.6	11.5%	0.0%
CCC(C)n1c(SCc2c(F)cccc2Cl)nc2ccsc2c1=O (centres undefined)	4.11µM*	5.8µM*	.	.	.	-5.2%
COC(=O)[C@]1(Cc2ccccc2)N[C@H](c2ccc(-c3cccc(Cl)c3)c(OC)c2)[C@@H]2C(=O)N(C)C(=O)[C@@H]21	13µM*	10.3µM*	-11.0%	?	-22.3%	39.8µM*
CC(=O)Nc1ccc(S(=O)(=O)N2CCSc3ccccc32)cc1	4.11µM*	3.66µM*	20.6µM*	25.1	13µM*	-15.8%
O=C(Cc1cscn1)N1CCOc2ccc(CN3CCN(c4ccccn4)CC3)cc2C1	-1.3%[9.04 µM]	-14.0%	.	.	.	3.9%
CCCCCCCCCn1ccc(=N)cc1	0.231µM*	0.146µM*	?	-93.9*	14.6µM*	79.5%
CCOC(=O)N1CCN(Cc2ccc3c(c2)CN(C(=O)c2cc(-c4ccccc4)no2)CCO3)CC1	?	23.1µM*	.	.	.	-1.1%
O=C(C1CCN(S(=O)(=O)N2CCOCC2)CC1)N1CCc2nc3cc[nH]n3c(=O)c2C1	.	.	.	.	.	-4.9%
COc1ccc2nc(SC3CC(=O)N(c4cccc5ccccc45)C3=O)nc(C)c2c1 (centres undefined)	.	.	.	.	.	1.5%
